# Reference: PubChem BioAssay AID1063 (University of Pittsburgh Molecular Library Screening Center, 2008)
# Among all 200,000 compounds or so, about 18,000 (9%) were called active. This is one part of a sample in which actives are shown more often than they occur. Values without a mark were called inactive. No stated cut-off is given here; in the data, active means inhibition above about 50%; inactive means the rest.
# Assay: antileishmanial activity against promastigotes – primary screen (AID 1063);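 further: promastigotes grown with compound for 44 hours at 28 °C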
# Settings: Leishmania major promastigotes, resazurin fluorescence viability; at 10 µM; active compounds read high
row,SMILES,inhibition
1,O=C(CN1CCN(Cc2ccc(F)cc2Cl)C1=O)NCc1cccs1,-13%
2,Cn1c(=O)c2c(ncn2CC(=O)N2CCN(c3ccccc3)CC2)n(C)c1=O,-3.01%
3,O=C(Nc1ccccc1C(=O)N1CCOCC1)c1ccc(Cl)cc1,1.24%
4,CC(Oc1cccc(NC(=O)c2cccs2)c1)C(=O)c1ccccc1 (configuration not stated),16.5%
5,CC(=O)c1ccc(-c2nnc(CCC(=O)N(C)Cc3cnc4ccccn34)o2)s1,-0.67%
6,COc1cccc(CNn2cn[nH]c2=S)c1OCc1ccccc1,15.9%
7,CC(C)CNC(=O)COC(=O)/C=C/c1ccccc1[N+](=O)[O-],4.47%
8,Cc1cc(OCCCN2CCN(Cc3ccccc3)CC2)ccc1[N+](=O)[O-],94.3% (active)
9,CCN(CC)CCCNC(=O)c1cc(-c2cccc(Cl)c2)on1,87.4% (active)
10,CCN(CC)c1ccc(C2C3CCCCC3(O)CCN2CC(=O)Nc2ccccc2)cc1 (configuration not stated),78.2% (active)
11,C=C(C)Cn1c(C)cc(C)c(S(=O)(=O)c2ccccc2C)c1=O,96% (active)
12,CC(=O)c1ccc(NC(=O)Nc2ccc([N+](=O)[O-])cc2C)cc1,-1.56%
13,C=C1c2cc(CC)ccc2NC(=O)N1c1ccc(C)cc1,12.2%
14,COc1ccc(NC(=O)C(Br)C(C)C)cc1 (configuration not stated),-2.81%
15,CCc1ccc(NC(=O)N2CCN(c3ccccc3)CC2)cc1,25.5%
16,COc1ccc(Cn2nnc3c(=O)[nH]c(C4CCN(C(=O)c5ccccc5Cl)CC4)nc32)cc1,-0.57%
17,COc1ccc(N2CCN(C(=O)CCSCc3ccccc3F)CC2)cc1,3.84%
18,Cc1ccc(NC(=O)c2ccn(C(=O)Nc3ccccc3)n2)c(C)c1,-1.05%
19,O=c1cnnc(Nc2ccccc2F)[nH]1,-2.35%
20,O=C1c2ccccc2NC(c2ccccc2O)N1NS(=O)(=O)c1ccccc1 (configuration not stated),7.23%
21,O=C(Nc1ccc(S(=O)(=O)Nc2ncccn2)cc1)c1cncc(Br)c1,-5.97%
22,COc1cc(CN2CCN(Cc3ccc(C)cc3)CC2)c([N+](=O)[O-])cc1OC,53.4% (active)
23,O=C(c1ccc(C(F)(F)F)cc1)C1CCCN(C(=O)c2csnn2)C1 (configuration not stated),-5.59%
24,COc1ccccc1N1CCN(C(=O)c2ccc(S(=O)(=O)N3CCCCC3)cc2)CC1,59.5% (active)
25,Fc1ccc2[nH]c3c(N4CCN(Cc5ccc6c(c5)OCO6)CC4)ncnc3c2c1,77.8% (active)

row,SMILES,inhibition
1,Oc1oc(-c2ccccc2Br)nc1/C=N/c1ccccn1,-5.62%
2,Nc1nc(SCC(=O)NNc2c(Cl)cc(Cl)cc2Cl)n[nH]1,-7.01%
3,Cc1ccc(NC(=O)CCN2CCc3ccccc3C2)cc1,5.9%
4,CCC(C)(C)n1nnnc1C(c1ccccc1OC)N1CCSCC1 (configuration not stated),6.66%
5,O=C(Nc1ccccc1)c1ccc2c(c1)OCO2,-3.43%
6,Cc1cc(C)c2[nH]c(=O)c(CN(Cc3ccccc3)C(=S)NCCCN(C)C)cc2c1,100% (active)
7,CC(C)C(c1nnnn1C(C)(C)C)N1CCN(Cc2cccnc2)CC1 (configuration not stated),-1.86%
8,CC(=O)c1ccc(NC(=O)N[C@@H](Cc2ccccc2)C(=O)O)cc1,-5.12%
9,COc1ccc(C(=O)NCC(=O)N/N=C/c2ccc([N+](=O)[O-])s2)cc1OC,97% (active)
10,CCOc1ccc(NC(=O)CCC(=O)N/N=C/c2ccc([N+](=O)[O-])s2)cc1,96.6% (active)
11,O=[N+]([O-])c1ccccc1Nc1ccc(O)cc1,5.07%
12,COc1ccccc1-c1n[nH]c2c1[C@H](C)CC[C@H]2C(C)C,62.9% (active)
13,CCNC(=O)COC(=O)/C=C/c1c(C)nn(Cc2cccc(OC)c2)c1Cl,-3.81%
14,COc1cccc(CN(C)CC(=O)NCc2ccccc2Cl)c1OC,2.93%
15,S=c1[nH]nc(NCCc2ccccc2)s1,-6.01%
16,COc1ccc(Cc2nnc(SCC(=O)c3cccc([N+](=O)[O-])c3)n2C)cc1,7.37%
17,O=C(Nc1ccc2cn[nH]c2c1)c1ccc(S(=O)(=O)N2CCOCC2)cc1,-3.16%
18,COc1ccc(NC(=O)CCN2CCCC2)c(OC)c1,-0.8%
19,O=C(CCl)N(Cc1cccc([N+](=O)[O-])c1)c1cccc(Cl)c1,101% (active)
20,Cc1ccc(S(=O)(=O)Nc2nc3ccccc3s2)cc1[N+](=O)[O-],-8.33%
21,COCCCNC(=S)NC(=O)c1ccc([N+](=O)[O-])cc1,-8.2%
22,O=C(NC(Cc1c[nH]c2ccccc12)C(=O)N/N=C/c1ccc(Br)cc1)c1cccs1 (configuration not stated),65.6% (active)
23,CC(=O)C1C(c2ccc(Cl)cc2)NC(=O)NC1(O)C(F)(F)F (configuration not stated),-4.84%
24,Cc1ccc(NC(=O)C(=O)NCc2ccco2)c(C)c1,-8.28%
25,COC(=O)c1cccc([N+](=O)[O-])c1CS(=O)(=O)c1ccc(C)cc1,-1.5%

row,SMILES,inhibition
1,CN(C)N(C)C(=O)C(O)(c1ccccc1)c1ccccc1,-4.98%
2,O=C(COC(=O)CNS(=O)(=O)c1ccccc1)NC12CC3CC(CC(C3)C1)C2,1.38%
3,COc1ccc(C(=O)C2CCCN(Cc3cccn3-c3ccccn3)C2)c(C)c1 (configuration not stated),99.8% (active)
4,Cc1ccccc1NC(=S)NNC(=O)c1cccc(Br)c1,-0.99%
5,CC(C)(C)N(CC#CCC(O)(c1ccccc1)C1CCCC1)CCO (configuration not stated),3.46%
6,COc1ccc(S(=O)(=O)Nc2ccc(O)c(Sc3nc4ccccc4s3)c2)cc1,2.71%
7,COc1ccccc1OCCNC(=O)c1cc([N+](=O)[O-])cc([N+](=O)[O-])c1,93.5% (active)
8,Fc1ccc2nc(N3CCCCC3)sc2c1,2.6%
9,CC/C(O)=C1\C(=O)CC(C)(C)CC1=NCCc1nc2ccccc2[nH]1,2.52%
10,CC(C)c1ccc(/C=C/C(=O)NNC(=O)c2cccnc2)cc1,-0.93%
11,CC(=O)Nc1ccc(S(=O)(=O)Nc2ccc(-c3ccc4nnc(C)n4n3)cc2)cc1,-6.31%
12,CC(=O)c1cccc(NC(=O)Nc2ccc(C)cc2)c1,-3.66%
13,CCc1ccc(NC(=O)Cn2nc(C)c([N+](=O)[O-])c2C)cc1,6.59%
14,C/C(=N\NC(=O)C(N)=O)c1ccc2c(c1)OCCO2,-3.07%
15,COc1ccccc1OCC(=O)OCn1c(SC)nnc(C)c1=O,58% (active)
16,COC(=O)NNC1=CC(=O)CC(C)(C)C1,-0.84%
17,Cc1cc(C)cc(NC(=O)COC(=O)c2cc(C)oc2C)c1,-1.77%
18,Cc1nc(-c2ccccc2)sc1C(=O)/C=C/N(C)C,-7.03%
19,CCOc1ccc2c(c1)C(c1ccc(C)cc1)=NNC(c1ccc(C)cc1)=N2,17.4%
20,COCCn1c(-c2ccc(OC)c(OC)c2)nc2ccccc21,11.3%
21,CN(C(=O)COc1ncnc2c1cnn2-c1ccccc1)C1CCCCC1,0.81%
22,COCCOC(=O)C1=C(C)NC(=O)NC1c1ccc(Cl)cc1 (configuration not stated),-1.33%
23,COc1ccc(OC)c(NC(=O)CCN2CCC(C)CC2)c1,1.65%
24,O=C(O)CC1S/C(=N\N=C/c2ccccc2O)N(c2ccc(O)cc2)C1=O (configuration not stated),-7.61%
25,O=C1c2oc3ccc(Br)cc3c(=O)c2C(c2cccc(F)c2)N1CCO (configuration not stated),-1.54%

row,SMILES,inhibition
1,COCCNC(=O)CN(C(=O)CCC(=O)Nc1cc(C)on1)c1ccc(C)cc1C,2.39%
2,CCN(CC)S(=O)(=O)c1ccc(N2CCCC2)c(NS(=O)(=O)c2cccs2)c1,-1.33%
3,CCOCCCNC(=S)N1CCC(NC(=O)C2CCCCC2)CC1,-5.68%
4,OCCC1CN(Cc2ccc3nsnc3c2)CCN1C1CCCCC1 (configuration not stated),13.5%
5,COc1cccc(NC(=O)c2nn(C34CC5CC(CC(C5)C3)C4)cc2[N+](=O)[O-])c1,66.2% (active)
6,Cc1[nH]n(-c2cccc(Cl)c2)c(=O)c1-c1ccc(Cl)cc1,53.3% (active)
7,Fc1cc(F)c2nc(N3CCOCC3)sc2c1,-5.44%
8,Cc1cccc(N(C(=O)Cc2cccs2)C(C(=O)NC2CCCC2)c2ccsc2)c1 (configuration not stated),3.72%
9,COc1cc(/C=C2/C(=O)ON=C2C)ccc1OCc1cccc(F)c1,53.5% (active)
10,Cc1ccc(C(=O)N/C(=C\c2cccs2)C(=O)NCCc2ccccn2)cc1C,16.6%
11,O=C(O)C1C2CC2CN1C(=O)c1ccc(Cl)cc1Cl (configuration not stated),-2.09%
12,O=C(COC(=O)c1ccco1)NCc1ccc(Cl)cc1,-4.2%
13,O=C(Nc1ccccc1)OCc1cn(-c2ccc(Cl)cc2)nn1,-4.84%
14,CCC(=O)Oc1cccc(C(=O)Nc2ccc(-c3nnc(-c4ccco4)o3)cc2)c1,98.9% (active)
15,OCC1(CCc2ccccc2)CCN(Cc2ccc3nsnc3c2)CC1,88.2% (active)
16,Cc1noc(NS(=O)(=O)c2ccc(N/C=C/C(=O)c3ccccc3)cc2)c1C,-14.2%
17,O=C(NC1CCCC1)C(c1ccc(N2CCOCC2)cc1)N(C(=O)c1ccco1)c1ccccc1F (configuration not stated),3.7%
18,CC1CCN(c2ccc([N+](=O)[O-])cc2C(N)=O)CC1,-3.26%
19,NC(=O)COC(=O)c1sc2cc(F)ccc2c1Cl,-4.95%
20,Cc1sc(NC(=S)NC(=O)c2cccs2)nc1-c1ccc(CC(C)C)cc1,-14.6%
21,CC(=O)c1c(-c2ccccc2)c2ccccc2[nH]c1=O,-2.95%
22,COc1cccc(NC(=O)CN2CCN(c3nc(-c4cccc(OC)c4)cs3)CC2)c1,9.93%
